Assay outcomes (PubChem)
The list is not random: actives were taken first. Their share in the collection is about 6.9%.
KB-3-1 cytotox: qHTS assay for MDR1-selective chemotherapeutics: Primary screen using the parental adenocarcinoma cell KB-3-1; KB-3-1 viability, CellTiter-Glo ATP luminescence, 72 h; Potency, µM (highest dose often 46.1 µM), actives largely listed as cytotoxic; 1.4% of 400,000 active; also: nearly all actives have a fitted effect of over 60% in size
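KB-3-1 parental drug-naive adenocarcinoma cells in DMEM/10% FBS, incubated 72 h at 37 C with pin-transferred compounds across a concentration series. Viability by CellTiter-Glo luminescence; concentration-response curves fitted after normalization.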
KB-V1 MDR tox: qHTS assay for MDR1-selective chemotherapeutics: Primary screen using the drug-selected MDR subline cells KB-V1; KB-V1 MDR cells viability, CellTiter-Glo, 72 h; Potency, µM (titrated, usually from 46.1 µM), actives largely listed as cytotoxic; 3.4% of 400,000 active; AID 1347076, 2019; also: nearly all actives have a fitted effect of over 60% in size
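In this primary screen, KB-V1 cells overexpressing P-gp are incubated with library compounds (lowest to highest concentration) for 72 h at 37 degrees C before a luminescent ATP viability read.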
Giardia killer: Small Molecules that selectively kill Giardia lamblia: qHTS; 0.15% of 340,000 active; Giardia lamblia trophozoite viability; activity change, % at 7.66 µM, hits read low; in the data active = activity change below about -80%; inconclusive = between about -30% and that limit;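 also: parasites exposed to compound for two days anaerobically before the ATP read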
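Killing of trophozoites was scored by loss of ATP luminescence after a 48 hrs anaerobic exposure to compounds at 37 deg C, using 100 cells per well.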
SW480 rerep: A quantitative high throughput screen for small molecules that induce DNA re-replication in SW480 colon adenocarcinoma cells | SW480 DNA re-replication, Hoechst DNA content imaging, 48 h | Potency, µM (top dose mostly 46.1 µM), hits mostly activators | 1.8% of 340,000 active; also: nearly all actives have a fitted effect of over 55% in size
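Image-based read-out: total Hoechst fluorescence of nuclei (405 nm excitation, 500-530 nm emission), with hits raising the fraction of high-intensity nuclei. SW480 colon cells incubated 48 hr with compounds at 37 C.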
MCF10A rerep: A quantitative high throughput screen for small molecules that induce DNA re-replication in MCF 10a normal breast cells. Potency, µM (series often up to 46.1 µM), actives largely listed as activators. MCF 10A DNA re-replication, Hoechst nuclear intensity, 48 h. 2.9% of 350,000 active; also: nearly all actives have a fitted effect of over 50% in size
S-ASM inh: Inhibitors of Secretory Acid Sphingomyelinase (S-ASM): qHTS; 0.006% of 340,000 active; Sphingomyelin phosphodiesterase (Homo sapiens), P17405; Potency, µM (top dose mostly 57.5 µM), usual class: inhibitors; placental ASM, HMU-PC fluorogenic substrate, 60 min
Target sequence (P17405 47-631 limits assumed): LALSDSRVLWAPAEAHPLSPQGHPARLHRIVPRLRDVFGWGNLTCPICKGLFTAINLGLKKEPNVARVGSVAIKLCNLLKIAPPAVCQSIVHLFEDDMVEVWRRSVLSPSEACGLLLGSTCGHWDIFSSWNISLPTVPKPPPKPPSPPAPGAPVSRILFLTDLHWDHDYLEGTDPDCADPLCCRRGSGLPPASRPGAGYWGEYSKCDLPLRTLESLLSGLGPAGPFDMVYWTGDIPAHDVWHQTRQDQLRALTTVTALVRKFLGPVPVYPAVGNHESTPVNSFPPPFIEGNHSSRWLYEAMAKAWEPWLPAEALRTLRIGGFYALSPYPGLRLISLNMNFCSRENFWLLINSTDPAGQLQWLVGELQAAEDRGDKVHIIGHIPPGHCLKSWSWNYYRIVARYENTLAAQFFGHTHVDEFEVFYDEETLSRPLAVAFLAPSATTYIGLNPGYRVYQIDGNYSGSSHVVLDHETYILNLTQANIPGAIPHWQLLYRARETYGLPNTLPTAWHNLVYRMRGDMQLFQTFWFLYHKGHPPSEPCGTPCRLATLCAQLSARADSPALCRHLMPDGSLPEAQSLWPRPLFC
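HMU-PC0 cleavage (9 uM final) by human placental ASM, 60 min at 37 °C following 10 min compound exposure at RT; stopped at pH 10, fluorescence Ex 386/Em 447 nm.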
A number is an active result; i = inactive; ? = inconclusive; nt = not tested or not shown; ! = not confirmed by another sample; [ ] = dose if it differs, or a comment. Unless noted, calls follow the shape of the dose curve; as a rule, active = well fitted curve in the direction sought with a large enough effect; inconclusive = small, poorly fitted or top-dose-only effect, or another doubt; inactive = no such curve, though single readings can be large; an effect the other way counts as inactive or inconclusive.

SMILES | KB-3-1 cytotox | KB-V1 MDR tox | Giardia killer | SW480 rerep | MCF10A rerep | S-ASM inh
COc1ccccc1OC[C@H](O)COC(N)=O | nt | nt | nt | i | i | nt
CCCCCCCCN1C(=O)[C@H](CC(=O)NCc2ccccc2)C[C@@]2(C(=O)OC)CC(C)(C)CC=C12 | ? | 18.4µM | nt | nt | nt | nt
COCc1nnc(NC(=O)c2sc3ccccc3c2Cl)s1 | i | ? | i | i | i | i
CC(C)CC(N)c1csc(NC(=O)Nc2ccccc2C(C)(C)C)n1 (centres undefined) | ? | 23µM | nt | nt | nt | nt
Cc1cccc(Cn2c(Cc3ccccc3)nc3ccccc32)c1 | i | 20.6µM! | i | i | i | i
CCC(C)Sc1ccc([C@H]2N[C@@](Cc3ccccc3)(C(=O)OC)[C@H]3C(=O)N(CC)C(=O)[C@@H]23)cc1 (some centres undefined) | ? | ? | i | i[9.22 µM] | ? | i
CCCn1c(N)c(C(=O)CSc2ncc(C(F)(F)F)cc2Cl)c(=O)[nH]c1=O | i | ? | i | i | 16.4µM | i
CCn1c(=S)[nH]c2cc(S(=O)(=O)N3CCCCC3)ccc21 | i | 13µM | i | i | i | i
COc1cc(/C=C/C(=O)c2ccc(F)cc2)cc(OC)c1OC | i | ? | i | 18µM | ? | i
CC1CCCC(NC(=O)COC(=O)/C=C/c2ccco2)C1C (centres undefined) | i | ? | i | i | i | i
Cc1ccc2cccc(O)c2n1 | i | i | nt | nt | nt | nt
Nc1nonc1-n1nnc(C(=O)N/N=C/c2ccccc2)c1CSc1ccccc1 | i | i | i | ? | ? | i
Clc1ccccc1Cn1nnc2c(Nc3ccccc3)ncnc21 | i | i | i | i | 13µM | i
CN1CCc2nc3ccccc3c(C(=O)OCC(=O)N(CCC#N)c3ccccc3)c2C1 | i | ? | i | i | i | i
CC(C)c1ccc2oc(-c3ccc(N)cc3)nc2c1 | ? | 21µM | ? | i | i | i
COc1ccc(CNC(=O)Cc2ccc(NC(=O)C3=C(C)OCCS3)cc2)cc1 | 1.03µM | 14.6µM | ? | ? | 8.2µM | i
CC(=O)c1cccc(NC(=O)COC(=O)c2ccc(S(C)(=O)=O)c([N+](=O)[O-])c2)c1 | i | i | i | ? | 2.59µM | i
Cc1ccc(/C=N/NC(=O)c2nnn(-c3nonc3N)c2CSc2ccccc2)s1 | i | i | i | 13µM | 21µM | i
Cc1ccc(S(=O)(=O)c2cn(Cc3ccccc3)c3cc(N4CCOCC4)c(F)cc3c2=O)cc1 | i | i | nt | nt | nt | nt
COc1ccc(NC(=O)CCNS(=O)(=O)c2cccc3nonc23)cc1 | i | i | i | i | i | i
Cc1ccc(S(=O)(=O)c2cnc(-c3ccccc3)[nH]c2=O)cc1 | nt | nt | i | nt | nt | nt
COc1cc(OC)c(/C=C/c2cc(/C=C/c3c(OC)cc(OC)cc3OC)[n+](C)c3ccccc23)c(OC)c1 | 23µM | i | nt | nt | nt | nt
CCc1ccc(C(=O)c2cn(CC(=O)Nc3ccc4c(c3)OCO4)c3cc(OC)c(OC)cc3c2=O)cc1 | i | i | nt | nt | nt | nt
Cc1cnc(NC(=O)CCc2ccccc2)s1 | ? | i | i | 13µM | 10.3µM | i
O=C1C2C3C=CC(CNS(=O)(=O)c4ccccc4)(O3)C2C(=O)N1c1ccc(Cl)cc1 (centres undefined) | i | ? | i | 12µM | ? | i
SMILES | KB-3-1 cytotox | KB-V1 MDR tox | Giardia killer | SW480 rerep | MCF10A rerep | S-ASM inh
CN(Cc1cccs1)c1ncnc2ccc(-c3ccc4cnn(C)c4c3)cc12 | ? | i | nt | nt | nt | nt
O=C(CSc1nnc2sc3ccccc3n12)N1CCN(c2ccccc2)CC1 | i | 8.2µM | i | i | i | i
Cc1ccccc1NC(=O)COC(=O)c1ccc(S(C)(=O)=O)c([N+](=O)[O-])c1 | 20.6µM! | i | i | 7.31µM | ? | i
COc1ccc(CNS(=O)(=O)c2ccc(N3CCCCS3(=O)=O)cc2)cc1 | 16.4µM | ? | nt | nt | nt | nt
COc1cccc(-c2cc(C(F)(F)F)c(C#N)c(=O)[nH]2)c1 | i | i | i | i | 18.4µM | i
COc1cc2c(cc1OC)C(Cc1ccccc1[N+](=O)[O-])=NCC2 | ? | 20.6µM | i | i | i | i
O=C(NCc1ccc(Cl)cc1)c1cnc2sc(N3CCOCC3)nn2c1=O | i | i | nt | nt | nt | nt
COc1ccc(-c2ccc3oc(-c4ccsc4)c(-c4ccc(OC)cc4)c3c2)cc1 | i | i | i | i | i | i
CCOC(=O)c1ccc(NC(=O)NCCN2CCCCC2)cc1 | 16.4µM | i | i | i | ? | i
O=[N+]([O-])c1ccc(CP(=O)(c2ccccc2)c2ccccc2)cc1 | i | ? | i | i | i | i
CC1=C(C(=O)Nc2ccc(Cl)cc2)C(c2ccncc2)C(C#N)=C(SCC(N)=O)N1 (centres undefined) | i | i | i | i | i | i
CC(C)(C)c1cc(C(=O)Nc2ccccc2)ccn1 | i | 21µM | i | i | i | i
CC1=NN(c2nc3ccccc3[nH]2)C(=O)C1Cc1ccccc1 (centres undefined) | ? | ? | i | 2.9µM | ? | i
COc1ccc(OCCn2c(NC(=O)c3ccco3)nc3ccccc32)cc1 | i | i | i | 4.1µM | 12µM | i
CCn1c(/C=C/Nc2ccccc2)[n+](CC)c2ccc(Cl)cc21 | ? | i | i | i | i | i
N#Cc1c(NC(=O)c2ccccc2Cl)n(Cc2ccccc2)c2nc3ccccc3nc12 | ? | ? | i | 11.2µM | ? | i
CCc1sc(Nc2cccc(C)c2)nc1-c1cc2cccc(OC)c2oc1=O | i | i | nt | nt | nt | nt
COCC(C)n1c(C)cc(C(=O)CSc2nc3ccccc3c(=O)[nH]2)c1C (centres undefined) | 20.6µM | 2.59µM | i | i | ? | i
COc1ccc(C(O)P(=O)(OC(C)C)c2ccc(N(C)C)cc2)c(OC)c1 (centres undefined) | i | i | ? | i | i | i
C=CCn1c(-c2cccn(Cc3ccc(Cl)cc3Cl)c2=O)n[nH]c1=S | ? | 15µM | i | i | i | i
COc1ccc(C2CC(O)(c3ccccc3)Oc3c(C)ccc(C)c32)cc1 (centres undefined) | ? | ? | i | ? | ? | i
COc1ccccc1N1CCN(C(=O)C(NS(=O)(=O)c2cccs2)c2ccccc2)CC1 (centres undefined) | i | 4.6µM | i | i | i | i
CCN(C(=O)COC(=O)/C=C/c1c(C)nn(-c2ccccc2)c1C)c1c(N)n(Cc2ccccc2)c(=O)[nH]c1=O | i | i | i | i | i | i
COC(=O)c1ccc(NC(=O)CN(C)S(=O)(=O)c2ccc(Br)s2)cc1 | i | i | nt | nt | nt | nt
